Several values for one entry are separate records, joined by “and”; a condition that tells them apart may be missing. Identical values can stand only once. The campaign covered roughly 5,600 compounds. About 150 (2.7%) showed an effect of 50% or more. This is one part of a sample in which strong results are shown more often than they occur. Starred links: 1 amine or outer side, 2 acyl side, 3 side chain; linkers in the order of their positions; H or OH if unused. Positions of bridges follow the written chain, without caps; N, C: chain ends. Non-standard residues stand in square brackets, D forms with d. Residues, ends and D or L forms follow the SMILES beside them. ξ: configuration not given here. *: point of attachment. hTyr(3S-OH,4S-OH,3'-OSO3H) = N[C@H](C(=O)O)[C@H](O)[C@@H](O)c1ccc(O)c(OS(=O)(=O)O)c1; Orn(4R-OH,5R-OH) = O=C([C@H](C[C@@H](O)[C@@H](O)N[*:3])N[*:1])[*:2]; Pro(3S-OH,4S-Me) = C[C@H]1CN[C@H](C(=O)O)[C@H]1O; X1 = CCCCCOc1ccc(-c2cc(-c3ccc(C(=O)*)cc3)no2)cc1; Gln(3R-OH) = NC(=O)C[C@@H](O)[C@H](N)C(=O)O; Hyp = O=C(O)[C@@H]1C[C@@H](O)CN1; ξThr(3R) = C[C@@H](O)C(N)C(=O)O
What was measured:
[1] = target: T1, Protein deacetylase HDAC6 (Homo sapiens) (UniProt Q9UBN7); conditions: at 10 µM
T1 sequence (whole entry): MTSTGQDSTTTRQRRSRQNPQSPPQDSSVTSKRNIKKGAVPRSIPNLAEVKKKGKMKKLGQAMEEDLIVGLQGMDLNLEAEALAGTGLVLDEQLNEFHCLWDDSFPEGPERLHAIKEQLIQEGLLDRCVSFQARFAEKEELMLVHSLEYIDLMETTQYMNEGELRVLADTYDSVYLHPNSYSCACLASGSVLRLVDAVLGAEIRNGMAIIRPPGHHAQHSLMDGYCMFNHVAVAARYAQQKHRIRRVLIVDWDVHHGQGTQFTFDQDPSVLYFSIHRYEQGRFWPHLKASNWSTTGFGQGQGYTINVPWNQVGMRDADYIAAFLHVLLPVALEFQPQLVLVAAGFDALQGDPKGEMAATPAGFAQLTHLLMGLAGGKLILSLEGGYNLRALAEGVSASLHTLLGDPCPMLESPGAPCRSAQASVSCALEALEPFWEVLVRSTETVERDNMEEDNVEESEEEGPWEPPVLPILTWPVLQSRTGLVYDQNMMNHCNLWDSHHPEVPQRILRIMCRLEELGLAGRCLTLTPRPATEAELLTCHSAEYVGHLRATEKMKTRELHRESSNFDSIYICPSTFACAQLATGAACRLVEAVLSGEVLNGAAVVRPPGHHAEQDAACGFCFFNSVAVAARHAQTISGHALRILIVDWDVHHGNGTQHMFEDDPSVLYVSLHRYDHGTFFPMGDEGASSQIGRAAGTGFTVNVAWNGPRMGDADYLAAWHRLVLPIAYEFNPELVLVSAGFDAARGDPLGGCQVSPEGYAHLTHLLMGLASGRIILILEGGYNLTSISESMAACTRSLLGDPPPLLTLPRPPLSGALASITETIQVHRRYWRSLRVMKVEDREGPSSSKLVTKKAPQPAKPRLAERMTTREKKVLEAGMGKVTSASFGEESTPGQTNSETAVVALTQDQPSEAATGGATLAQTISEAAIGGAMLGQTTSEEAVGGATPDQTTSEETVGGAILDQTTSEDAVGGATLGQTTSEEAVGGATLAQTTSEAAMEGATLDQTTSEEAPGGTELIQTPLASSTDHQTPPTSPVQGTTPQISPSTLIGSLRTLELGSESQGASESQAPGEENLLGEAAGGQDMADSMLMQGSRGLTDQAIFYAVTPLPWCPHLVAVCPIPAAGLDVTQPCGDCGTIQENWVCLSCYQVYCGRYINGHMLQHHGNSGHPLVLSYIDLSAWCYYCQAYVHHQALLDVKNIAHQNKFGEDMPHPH

[2] = target: Protein deacetylase HDAC6 (Homo sapiens) (UniProt Q9UBN7); conditions: at 10 µM; remark: listed apart in the source

Molecule | inhibition [1] | inhibition [2] [%]
CCOC(=O)C1=C(N)Oc2ccc(Br)cc2[C@H]1[C@H](C#N)C(=O)OCC | 13.4% | 
O=c1c2c[nH]c3ccccc3c-2nn1-c1ccc(Cl)cc1 | 37.8% | 
CCCCCOc1ccc(-c2cc(-c3ccc(C(=O)N[C@H]4C[C@@H](O)[C@@H](O)NC(=O)[C@@H]5[C@@H](O)[C@@H](C)CN5C(=O)[C@H]([C@H](O)CC(N)=O)NC(=O)[C@H]([C@H](O)[C@@H](O)c5ccc(O)c(OS(=O)(=O)O)c5)NC(=O)[C@@H]5C[C@@H](O)CN5C(=O)C([C@@H](C)O)NC4=O)cc3)no2)cc1 (stereo partly drawn) (X1-[Orn(4R-OH,5R-OH)][ξThr(3R)][Hyp][hTyr(3S-OH,4S-OH,3'-OSO3H)][Gln(3R-OH)][Pro(3S-OH,4S-Me)]; lactam 1-C) | 4.51% | 
CN[C@@H]1[C@@H](O[C@H]2O[C@H](CO)[C@@H](N)[C@H](O)[C@H]2O)O[C@H]2C[C@@H](N)[C@H](O[C@H]3[C@H](O)[C@@H](O)[C@H](N)C[C@@H]3N)O[C@@H]2[C@@H]1O | 10.2% | 
NC(=O)c1ccc(F)c2c1C[C@@H](N(C1CCC1)C1CCC1)CO2 | -7.93% | 
O=C1NN(C(=O)Nc2ccc(Br)cc2)[C@@H](c2ccccc2)[C@@H]1c1ccccc1 | 13.1% | 
COc1cc(-c2ccc(/N=N/c3ccc4c(S(=O)(=O)O)cc(S(=O)(=O)O)c(N)c4c3O)c(OC)c2)ccc1/N=N/c1ccc2c(S(=O)(=O)O)cc(S(=O)(=O)O)c(N)c2c1O | 50.8% | 
gallium-triquinolin-8-olate, CHEMBL4303465 |  | 8.35
NC1CCC(N[C@@H]2C[C@H]2c2ccccc2)CC1 (stereo partly drawn) | -0.23% | 
O=C(O)c1ccc2c(c1)C(=O)N(c1cccc(Oc3ccc([N+](=O)[O-])cc3)c1)C2=O | 23.5% | 
COc1cccc(-n2nc(C(=O)O)cc2-c2ccc(C3CCCCC3)c(Cl)c2)c1 | 1.57% | 
O=C(NNc1ccccc1)c1ccncc1 | -5.35% | 
Cc1oc(-c2ccccc2)nc1CCOc1ccc(CC2SC(=O)NC2=O)c2sccc12 (stereo not drawn) | -4.87% | 
SATRAPLATIN, CHEMBL3833367 |  | -6.7
C[N+](C)(C)[C@@H](Cc1c[nH]c(=S)[nH]1)C(=O)[O-] | 0.31% | 
Cc1nc2ccc(-n3ncc(C(=O)c4cc5ccccc5[nH]4)c3N)cc2[nH]1 | 95.7% | 
CS(=O)(=O)OC[C@H](O)[C@@H](O)COS(C)(=O)=O | 2% | 
O=C(/C=C/c1ccc2ccc(C(F)(F)F)cc2n1)c1ccncc1 | -2.03% | 
NC[C@H]1O[C@H](O[C@H]2[C@H](O[C@@H]3O[C@H](CO)[C@@H](O)[C@H]3O)[C@@H](O)[C@H](N)C[C@@H]2N)[C@H](N)[C@@H](O)[C@@H]1O | -5.95% and -3.47% | 
CC(C)c1c2cc(-c3ccnc(N[C@H]4CC[C@H](NC5CCOCC5)CC4)n3)ccc2nn1C | 1.08% | 
O=C(NCc1ccc(OC(F)(F)F)cc1)C1c2ccccc2C(=O)N1C1CCOCC1 (stereo not drawn) | 1.11% | 
Cc1oc2ccccc2c1CNC(=O)NCc1cccs1 | 2.62% | 
COc1cc(OCc2cccc(-c3ccccc3)c2C)cc(OC)c1CN1CCCC[C@H]1C(=O)O | 51.3% | 
CC(=O)N1CCC[C@H]1C(=O)N[C@@H](Cc1cnc[nH]1)C(=O)N[C@@H](CO)C(=O)N[C@@H](CS)C(=O)N[C@@H](CC(N)=O)C(N)=O (Ac-PHSCN-NH2) | -4.4% | 
CC(C)(CCCCCC(O)CCCCCC(C)(C)C(=O)O)C(=O)O | 1.13% | 
Cc1cc(O)cc2c1O[C@@](C)(CCC[C@@H](C)CCC[C@@H](C)CCCC(C)C)CC2 | -3.19% | 
CC(C)(C)c1ccc(-c2nc3ccccc3[nH]2)cc1 | 94% | 

Molecule | inhibition [1] | inhibition [2] [%]
N=C(N)NC(=O)c1nc(Cl)c(N)nc1N | -8.95% | 
O=C(Nc1cc(C(F)(F)F)ccc1O)Nc1cc(C(F)(F)F)ccc1O | 0.26% | 
COc1cc(N2CCOCC2)ccc1Nc1ncc(Cl)c(Nc2ccccc2NS(C)(=O)=O)n1 | -0.93% | 
Cc1nc(NS(=O)(=O)c2ccc(N)cc2)oc1C | 32.6% | 
O=[Si]=O.O=[Si]=O.O=[Si]=O.O=[Si]=O.[O]=[Mg].[O]=[Mg].[O]=[Mg] | 97.2% | 
CS(=O)(=O)Nc1ccc(-c2coc3cc(OCc4cccc(C(=O)O)c4)ccc3c2=O)cc1 | 57.5% | 
CNC(=O)c1ccccc1Nc1nc(Nc2ccc3c(c2OC)CCC[C@H](N2CCN(CCO)CC2)C3)ncc1Cl | 83% | 
Cc1c(NC(=O)c2cc3c(s2)CCCC3)cccc1-c1cn(C)c(=O)c(Nc2ccc(C3C(=O)N(C)CCN3C)cc2)n1 (racemic) | -2.69% | 
COC(=O)c1cc(OC)c2c(c1-c1c(CO)cc(OC)c3c1OCO3)OCO2 | -0.94% | 
C=CC(=O)N1CCC[C@@H](n2nc(-c3ccc(Oc4ccccc4)cc3)c3c(N)ncnc32)C1 | 51% | 
CN(C)CCCSc1ccccc1NC(=O)/C=C/c1ccccc1 | 92.4% | 
N#CC(c1ccccc1)(c1ccccc1)c1ccccc1Cl | -3.49% | 
c1ccc(OCc2ccc(CCCN3CCOCC3)cc2)cc1 | 22.1% | 
CN(C)C(=S)SC(=S)N(C)C | 12.2% | 
CC(C)C1=C2[C@H]3CC[C@@H]4[C@@]5(C)CC[C@H](OC(=O)CC(C)(C)C(=O)O)C(C)(C)[C@@H]5CC[C@@]4(C)[C@]3(C)CC[C@@]2([C@@H](O)CN(CCN(C)C)Cc2ccc(Cl)cc2)CC1=O | -0.39% | 
Cc1ccc(S(=O)(=O)Nc2ccc3c(c2)c(C(=O)C(F)(F)F)cn3CC(=O)N[C@@H](CC(C)C)C(=O)O)cc1 | -4.82% | 
O=C(OCCO)c1ccccc1O | 0.47% | 
NC[C@@H]1O[C@H](O[C@H]2[C@@H](O)[C@H](O[C@@H]3[C@@H](O)[C@H](N)C[C@H](N)[C@H]3O[C@H]3O[C@H](CO)[C@@H](O)[C@H](O)[C@H]3N)O[C@@H]2CO)[C@H](N)[C@@H](O)[C@@H]1O | 80.2% | 
COc1cc(CNC(=O)CCCC/C=C/C(C)C)ccc1O | -2.58% | 
Cc1cn2c(N)c(Cl)cc(C(=O)NCC3CCN(CC(C)C)CC3)c2n1 | 4.88% | 
Cc1c(Cl)cccc1S(=O)(=O)Nc1nc(CC(=O)N2CCN(C)CC2)cs1 | 4.81% | 
COc1cc(O)c(C(=O)c2ccccc2)cc1S(=O)(=O)O | 2.56% | 
CS(=O)(=O)c1ccc(-c2cnc(N)c(C(=O)Nc3ccccc3)n2)cc1 | 2.63% | 
CC(=O)SCCC(=O)N1C(C)CCCC1C(=O)O (stereo not drawn) | 7.82% | 
CCOC(=O)Nc1ccc(NCc2c(C)cc(C)cc2C)cc1N | -1.7% | 
C#CC1(OCC(O)CN2CCN(c3cccc(C(F)(F)F)c3)CC2)CCCCC1 (stereo not drawn) | 3.19% | 
